High-throughput results from PubChem BioAssay.
The list is not random: actives were taken first. Their share in the collection is about 21%.
Shiga inhibitor: A qHTS for Small Molecule Inhibitors of Shiga Toxin; Vero cells, Shiga toxin protein synthesis inhibition reporter; inhibition, % at 38.7 µM; 290,000 compounds, 9.2% hits; AID 2315, 2010; in the data active = inhibition mostly above about 28%, no sharp cut-off; inactive = mostly below about 43%; note: 0% is about no effect
CHX counter: Cycloheximide Counterscreen for Small Molecule Inhibitors of Shiga Toxin. cell reporter, cycloheximide protein synthesis inhibition counterscreen. max response, %. 300,000 compounds, 12% hits; in the data active = max response mostly above about 13%, no sharp cut-off; inactive = mostly below about 14%; note: read at 38.3 µM for the half of the compounds with a filed dose; 0% is about no effect
Sm TGR inh: qHTS Assay for the Inhibitors of Schistosoma Mansoni Peroxiredoxins; Schistosoma mansoni thioredoxin glutathione reductase (TGR), Q962Y6; purified TGR, DTNB reduction, TNB absorbance 405 nm; Potency, µM (series often up to 114 µM), inactives show top-dose activity change, negative = inhibition, actives largely listed as inhibitors; 360,000 compounds, 3% hits; note: potency is the fitted concentration of half-maximal effect; % is set by controls: 0 for no effect and ±100 for the full control effect; nearly all actives have a fitted effect of over 60% in size
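First, TGR (20 nM dispensed) and NADPH were mixed with compound. Second, a 15 min room-temperature incubation followed. Third, further NADPH and then DTNB were added to start the reaction. Finally, TNB absorbance was monitored kinetically.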
Pf growth 96h: Primary qHTS for delayed death inhibitors of the malarial parasite plastid, 96 hour incubation; Potency, µM (titrated, usually from 28.7 µM), without a hit: top-dose activity change, negative = inhibition, usual class: inhibitors; 320,000 compounds, 6.9% hits; P. falciparum luciferase reporter growth, 96 h; note: potency is the fitted concentration of half-maximal effect; % is set by controls: 0 for no effect and ±100 for the full control effect
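Erythrocytes infected with luciferase-expressing P. falciparum were dispensed at 2% hematocrit and 0.05% parasitemia (final), then incubated with compounds 96 hours at 37 C in 5% CO2. Luminescence after detection reagent addition reported growth.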
NS1 function inh: qHTS Assay for Inhibitors of Influenza NS1 Protein Function; Potency, µM (doses to about 46.1 µM), for the others: at the top dose activity, positive = more growth; 270,000 compounds, 0.4% hits; AID 2326, 2010; calls by dose curve; note: potency is the fitted concentration of half-maximal effect; actives are rising curves; nearly all actives have a fitted effect of over 50% in size
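S. cerevisiae expressing influenza A NS1, grown in glucose, washed, then diluted 1:100 into pH 6.0 -URA galactose medium with 23 nl compound. Growth recovery read as OD600; NS1-free strain serves as control.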
Pf growth 48h: Primary qHTS for delayed death inhibitors of the malarial parasite plastid, 48 hour incubation | Potency, µM (highest dose often 28.7 µM), for the others: top-dose activity change, negative = inhibition, hits mostly inhibitors | AID 504832, 2011 | P. falciparum luciferase growth in erythrocytes, 48 h | 310,000 compounds, 5.9% hits; note: potency is the fitted concentration of half-maximal effect; % is set by controls: 0 for no effect and ±100 for the full control effect
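Luciferase-expressing P. falciparum in infected erythrocytes (2% hematocrit, 0.1% parasitemia final) in RPMI 1640/0.5% Albumax were exposed to compound for 48 hours at 37 C, 5% CO2; growth read as luminescence.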
* = called active by the depositor. Unless noted, calls come from the whole dose curve; as a rule, active = well fitted curve in the direction sought with a large enough effect; inconclusive = small, poorly fitted or top-dose-only effect, or another doubt; inactive = no such curve, though single readings can be large; an effect the other way counts as inactive or inconclusive.

For NC(=O)[C@@H]1CCCN1C(=O)c1cc(COc2ccc(F)cc2F)on1 the results were Shiga inhibitor 18.9, CHX counter 21.5, Sm TGR inh -0.3%, Pf growth 96h 54.4%, NS1 function inh 9.5% and Pf growth 48h 62.0%.
`O=C(c1cc2cc(F)ccc2[nH]1)N1CCC(Cc2ccccc2)CC1` gave Shiga inhibitor 31.8, CHX counter 20.5, Sm TGR inh 3.4%, Pf growth 96h inconclusive, NS1 function inh 1.4% and Pf growth 48h inconclusive.
Screening COc1ccc(C(=O)COC(=O)CCN2C(=O)C3C4C=CC(C5CC45)C3C2=O)cc1 (stereo not drawn) returned Shiga inhibitor -30.8, CHX counter 0.8, Sm TGR inh 25.1µM*, Pf growth 96h 37.4%, NS1 function inh -39.2% and Pf growth 48h 16.1%.
O=C(CNc1cc(S(=O)(=O)N2CCCC2)ccc1OCC(F)(F)F)Nc1cccc(C(F)(F)F)c1 was read as Shiga inhibitor -12.4, CHX counter 3.0, Sm TGR inh -10.4%, Pf growth 96h 13.1µM*, NS1 function inh inconclusive and Pf growth 48h inconclusive.
`Cc1nn(C)c(C)c1/C=N/NC(=O)CCn1nc(C)c([N+](=O)[O-])c1C` gave Shiga inhibitor 8.5, CHX counter -0.8, Sm TGR inh 14.4%, Pf growth 96h -2.5%, NS1 function inh -2.5% and Pf growth 48h 19.5%.
`CC1CC(C)CN(Cc2nc(N)nc(Nc3ccc4ccccc4c3)n2)C1` (stereo not drawn) gave Shiga inhibitor 3.7, CHX counter 2.2, Sm TGR inh 1.5%, NS1 function inh -9.3% and Pf growth 48h 11.7µM*.
Cc1cc(C)c2oc(C(=O)Nc3c(C(=O)c4ccccc4)oc4ccccc34)cc(=O)c2c1 was read as Sm TGR inh 1.5%.
For Cc1cc(C)n(C(=O)CCCn2nc(C)c([N+](=O)[O-])c2C)n1 the results were Shiga inhibitor -13.6, CHX counter 7.5, Sm TGR inh 5.8%, Pf growth 96h 17.2% and Pf growth 48h 32.3%.
`Cc1nn(-c2ccccc2)c(Cl)c1C(=O)N(C)c1nc(-c2ccc(F)cc2)cs1` gave Shiga inhibitor -6.0, CHX counter 0.8, Sm TGR inh -2.2%, Pf growth 96h 7.38µM*, NS1 function inh 0.6% and Pf growth 48h 21.8%.
CC(=O)Nc1ccc(N2CCCCC2)cc1 was read as Shiga inhibitor 23.8, CHX counter 11.5, Sm TGR inh -18.8%, Pf growth 96h 26.2%, NS1 function inh 2.8% and Pf growth 48h 13.6%.
Screening CCOC(=O)C1=C(C)Nc2ccccc2N=C1NC(=O)c1oc2ccccc2c1COC returned Sm TGR inh -10.0%, Pf growth 96h -21.2% and Pf growth 48h inconclusive.
For Cc1cc(C)c(C#N)c(OCC(=O)c2ccccc2)n1 the results were Shiga inhibitor 34.8, CHX counter 39.4*, Sm TGR inh 14.3%, Pf growth 96h 18.1%, NS1 function inh -6.5% and Pf growth 48h inconclusive.
O=C(COC(=O)c1cc(S(=O)(=O)N2CCc3ccccc3C2)ccc1Cl)NCc1ccco1 was read as Shiga inhibitor 20.0, CHX counter 1.4, Sm TGR inh 17.8µM*, Pf growth 96h 24.9% and NS1 function inh 13.8%.
For COc1ccc(-c2noc(-c3ccc(Br)o3)n2)cc1 the results were Shiga inhibitor 69.4*, CHX counter 29.9*, Sm TGR inh 11.5%, Pf growth 96h inactive, NS1 function inh 1.9% and Pf growth 48h 81.6%.
`COC(=O)c1cccc(NC2=NS(=O)(=O)c3ccccc32)c1` gave Sm TGR inh 4.0%.
CCn1c(=O)c2cc(C(=O)Nc3ccccc3OC)sc2c2ccccc21 was read as Shiga inhibitor -12.1, CHX counter -2.7, Sm TGR inh -1.2%, Pf growth 96h inconclusive, NS1 function inh 0.6% and Pf growth 48h inconclusive.
CCOc1ccc(C(=O)Nn2cnnc2)cc1 was read as Shiga inhibitor 21.7, CHX counter 7.9, Sm TGR inh 1.8%, Pf growth 96h -0.8%, NS1 function inh 9.2% and Pf growth 48h 30.7%.
Screening O=C(COc1ccc2ccc(=O)oc2c1)Nc1nccs1 returned Shiga inhibitor 67.7*, CHX counter 64.2*, Sm TGR inh 4.6%, Pf growth 96h 197.2%, NS1 function inh 0.3% and Pf growth 48h 160.7%.
`COc1ccc(-c2cc(N3C(=O)Nc4ccccc4N3O)n[nH]2)cc1OC` gave Shiga inhibitor 18.6, CHX counter 13.1*, Sm TGR inh -6.8%, Pf growth 96h 10.5%, NS1 function inh 10.6% and Pf growth 48h 12.1%.
Screening CCN(CC)CCCNc1cc(C)nc2cc(-c3cccs3)nn12 returned Shiga inhibitor -8.7, CHX counter -2.1, Sm TGR inh 11.7%, Pf growth 96h -25.0%, NS1 function inh -1.3% and Pf growth 48h inconclusive.
`CCCCCn1c2c(c(=N)c3ccccc31)CCC2` gave Shiga inhibitor -9.7, CHX counter 1.6, Sm TGR inh -0.4%, Pf growth 96h inconclusive, NS1 function inh -8.8% and Pf growth 48h 0.657µM*.
Screening CCN(CC)S(=O)(=O)c1ccc(NC2c3ccccc3C(=O)N2c2ccc(C)cn2)cc1 (stereo not drawn) returned Shiga inhibitor 8.0, CHX counter 1.4, Sm TGR inh -12.2%, Pf growth 96h inconclusive and NS1 function inh 4.2%.
For Cc1ccccc1NS(=O)(=O)c1ccc(C(=O)N2CCCCCC2)cc1 the results were Sm TGR inh -0.9%, Pf growth 96h 15.1% and Pf growth 48h -7.9%.
Screening Cc1noc(C)c1COc1cccc(C(=O)N2CCN(C/C=C/c3ccccc3)CC2)c1 returned Shiga inhibitor -7.3, CHX counter -0.7, Sm TGR inh -18.3%, NS1 function inh -22.8% and Pf growth 48h 10.4µM*.
`CC(NC=O)c1nc2ccccc2n1CCc1ccccc1` (stereo not drawn) gave Shiga inhibitor -17.7, CHX counter -1.4, Sm TGR inh -4.6%, Pf growth 96h inconclusive, NS1 function inh 2.4% and Pf growth 48h 0.0%.
Screening CCn1cc(/C=C(\NC(=O)c2ccc(OC)cc2)C(=O)N2CCN(C)CC2)c2ccccc21 returned Shiga inhibitor -1.5, CHX counter -0.3, Sm TGR inh 0.4%, Pf growth 96h 13.1µM*, NS1 function inh -1.1% and Pf growth 48h inconclusive.
Screening C[C@H](OP(=O)(O)O)[C@H](N)C(=O)O returned NS1 function inh 0.0%.
